Hits are enriched below; roughly 1.1% of the tested compounds scored in any of these assays.
GALR2 blocker: antagonists of human galanin receptor 2 (GALR2) | O43603 | GALR2-expressing cells, antagonist mode | inhibition, % at 4 µM | 140,000 compounds, 0.39% hits; in the data active = inhibition above about 27%;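 note: cells stimulated with galanin 1-16 at roughly its EC80; 0% = agonist challenge control and 100% = basal control without agonist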
S1P2 agonist: agonists of human S1P2 receptor | S1P2-expressing cell line, agonist reporter read-out | 97,000 compounds, 0.46% hits | O95136 | activation, % at 4.5 µM | AID 729; in the data active = activation above about 16%;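 note: 0% = vehicle low control and 100% = maximal reference agonist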
Target sequence (O95136 whole entry, looked up): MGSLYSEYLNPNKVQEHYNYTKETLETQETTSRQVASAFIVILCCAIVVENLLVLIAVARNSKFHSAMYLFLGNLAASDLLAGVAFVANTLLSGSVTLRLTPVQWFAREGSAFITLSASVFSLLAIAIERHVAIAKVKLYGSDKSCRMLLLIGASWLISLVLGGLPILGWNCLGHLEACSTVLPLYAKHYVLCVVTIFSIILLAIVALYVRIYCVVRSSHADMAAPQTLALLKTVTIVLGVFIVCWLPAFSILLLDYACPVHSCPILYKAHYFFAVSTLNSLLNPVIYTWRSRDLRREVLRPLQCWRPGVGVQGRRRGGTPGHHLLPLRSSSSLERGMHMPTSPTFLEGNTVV
S1P2 blocker: antagonists of human S1P2 receptor; O95136; cell-based S1P2 antagonist assay, inhibition at 5 uM; inhibition, % at 5 µM; 97,000 compounds, 0.21% hits; in the data active = inhibition above about 45%;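 note: CRE beta-lactamase reporter cells expressing human S1P2 stimulated with S1P; 0% = agonist at EC80 alone and 100% = agonist plus reference antagonist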
GALR2 agonist: activates the human galanin receptor 2. O43603. GALR2-expressing cells, agonist activation read-out. activation, % (no concentration beside the values). 140,000 compounds, 0.48% hits; in the data active = activation above about 5%, passing the limit was not always enough;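 note: 0% = vehicle buffer wells and 100% = reference agonist at full effect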
Active calls of the source: *.

Screening CC(=O)c1c(C)[nH]c(C(=O)OCC(=O)N2c3ccccc3NC(=O)C2(C)C)c1C returned GALR2 blocker 13 and GALR2 agonist -1.
`O=c1c(-c2nc3ccccc3s2)cccn1Cc1ccccc1` gave GALR2 blocker -12, S1P2 agonist 63*, S1P2 blocker -56 and GALR2 agonist 31*.
Screening CCOC(=O)C1C(=O)CC(C)(O)C(C(=O)OCC)C1c1ccccc1 (stereo not drawn) returned GALR2 blocker 12, S1P2 agonist -5, S1P2 blocker 108* and GALR2 agonist -2.
`CC(C)CN(C(=O)CSc1nncs1)c1c(N)n(CC(C)C)c(=O)[nH]c1=O` gave GALR2 blocker -9, S1P2 agonist -3, S1P2 blocker -2 and GALR2 agonist -1.
For Cc1cc(C(F)F)n2nc(C(=O)Nc3sc4c(c3C#N)CCC4)nc2n1 the results were GALR2 blocker -12 and GALR2 agonist 0.
CC(OC(=O)Cc1c(F)cccc1Cl)C(=O)NCCC1=CCCCC1 (stereo not drawn) was read as GALR2 blocker -1 and GALR2 agonist 0.
COC(=O)C1=CN(C)C=C(C(=O)OC)C1c1ccc(O)c(OC)c1 was read as GALR2 blocker -2, S1P2 agonist -6, S1P2 blocker 0 and GALR2 agonist 0.
`Cc1cccc(-n2c(N)c(-c3nc4ccccc4n3C)c3nc4ccccc4nc32)c1` gave GALR2 blocker 11 and GALR2 agonist 0.
`Cc1cccc(-n2c(SCc3cc(=O)n4ccsc4n3)nc3ccccc32)c1` gave GALR2 blocker 0, S1P2 agonist 26*, S1P2 blocker -42 and GALR2 agonist 1.
`CCSc1nnc([C@H](Cc2ccccc2)NC(=O)OC(C)(C)C)o1` gave GALR2 blocker -3, S1P2 agonist -4, S1P2 blocker -3 and GALR2 agonist 0.
`Cc1cc2nn(-c3cccc4ccccc34)nc2cc1N` gave GALR2 blocker 15, S1P2 agonist 4, S1P2 blocker 11 and GALR2 agonist 3.
`N#CCC(=O)NCCCc1ccccc1` gave GALR2 blocker 0 and GALR2 agonist -1.
For Cc1cc(C)n(-c2nc(NCC(C)O)c3c4c(sc3n2)CCCC4)n1 (stereo not drawn) the results were GALR2 blocker -11, S1P2 agonist -5, S1P2 blocker 6 and GALR2 agonist 8.8*.
For CCn1cc(C(=O)Nc2ccc(OC)c(OC)c2)c2cc(OC)c(OC)cc2c1=O the results were GALR2 blocker -8, S1P2 agonist 22*, S1P2 blocker -34 and GALR2 agonist 0.
`COc1cccc(C2CN(c3ccc(F)cc3F)N=C2c2cccs2)c1OC` (stereo not drawn) gave GALR2 blocker -10, S1P2 agonist 44*, S1P2 blocker -50 and GALR2 agonist 41*.
For O=C(Cn1c(=O)oc2cc(S(=O)(=O)N3CCCCCC3)ccc21)NC1CCCCCCC1 the results were GALR2 blocker 13, S1P2 agonist -5, S1P2 blocker 3 and GALR2 agonist -3.
For O=C(OCc1cnc(Cl)s1)c1ccccc1Cl the results were GALR2 blocker 0, S1P2 agonist -2, S1P2 blocker 15 and GALR2 agonist -2.
For O=C(COC(=O)C12CC3CC(CC(C3)C1)C2)Nc1ccc([N+](=O)[O-])cc1Cl the results were GALR2 blocker -15 and GALR2 agonist 0.
Screening Cn1c(=O)c2c(nc(Sc3n[nH]c(N)n3)n2Cc2ccccc2Cl)n(C)c1=O returned GALR2 blocker -10, S1P2 agonist -4, S1P2 blocker 9 and GALR2 agonist -1.
For Cc1cc(/C=C2/SC(=S)N(c3cccc(C(F)(F)F)c3)C2=O)c(C)n1-c1cccnc1 the results were GALR2 blocker 35*, S1P2 agonist -5, S1P2 blocker 82* and GALR2 agonist -3.
For COc1cc2c(cc1OC)C1=C(C#N)CN(CC(=O)O)CN1CC2 the results were GALR2 blocker -8, S1P2 agonist 23*, S1P2 blocker -28 and GALR2 agonist -1.
CCn1c2ccccc2c2cc(NC(=O)CSc3nnc(-c4ccc(OC)cc4)n3N)ccc21 was read as GALR2 blocker 9, S1P2 agonist -11, S1P2 blocker 30 and GALR2 agonist 5.2*.
CCOC(=O)c1ccc(NC(=O)CSc2nc3cccnc3n2C)cc1 was read as GALR2 blocker 5, S1P2 agonist -2, S1P2 blocker -6 and GALR2 agonist 0.
For N=c1c(C(=O)NCc2ccco2)cc2c(=O)n3ccccc3nc2n1Cc1ccc(Cl)cc1 the results were GALR2 blocker -23, S1P2 agonist 29*, S1P2 blocker -37 and GALR2 agonist 5.2*.
For c1nc(NCC2CCCO2)c2[nH]cnc2n1 (stereo not drawn) the results were GALR2 blocker 0, S1P2 agonist -7, S1P2 blocker 6 and GALR2 agonist -1.
For O=C1SC(c2ccccc2)=N/C1=C/c1ccco1 the results were GALR2 blocker -18, S1P2 agonist 59*, S1P2 blocker 23 and GALR2 agonist -1.
Screening Cc1ccccc1N(C(=O)Cc1c[nH]c2ccccc12)C(C(=O)NC1CCCCC1)c1ccco1 (stereo not drawn) returned GALR2 blocker 17 and GALR2 agonist 6.1*.
Screening COc1ccc(/C=N/NC(=O)c2ccc(COc3ccccc3Cl)o2)c(OC)c1C returned GALR2 blocker 0 and GALR2 agonist 8.0*.
For Cc1cc(C)n(-c2nc(NCC3CCCO3)c3c4c(sc3n2)COC(C)(C)C4)n1 (stereo not drawn) the results were GALR2 blocker -3, S1P2 agonist -3, S1P2 blocker -41 and GALR2 agonist 0.
Screening O=C(NC1CCCCCC1)C1CCC(CNS(=O)(=O)c2ccc(Br)s2)CC1 (stereo not drawn) returned GALR2 blocker -7 and GALR2 agonist 5.3*.
Cc1cc(Nc2ccc(Cl)cc2)nc(NCc2ccccc2)n1 was read as GALR2 blocker 12 and GALR2 agonist 3.
COCCNC(=O)c1c(N)n(CCC2=CCCCC2)c2nc3ccccc3nc12 was read as GALR2 blocker -14, S1P2 agonist 26*, S1P2 blocker -51 and GALR2 agonist 19*.
For CCC(C)C(NC(=O)C(C)NC(=O)CNC(=O)CNC(=O)OCc1ccccc1)C(=O)OC (stereo not drawn) the results were GALR2 blocker 20, S1P2 agonist -4, S1P2 blocker -10 and GALR2 agonist -3.
COC(=O)[C@@H]1C[C@]2(OC(=O)c3ccccc3)C=CC(=O)C[C@@H]2N1C(=O)OCc1ccccc1 was read as GALR2 blocker 28* and GALR2 agonist -1.
`CCN(CC)c1c2c(c(C#N)c3nc4ccccc4n13)CCC2` gave GALR2 blocker 4, S1P2 agonist 20*, S1P2 blocker -36 and GALR2 agonist 1.
For O=C(/C=C/c1ccco1)Nc1sc2c(c1C(=O)O)CCC2 the results were GALR2 blocker 0, S1P2 agonist 1, S1P2 blocker 23 and GALR2 agonist -1.
`O=C(Nc1ccc(F)cc1)c1sc2cc(C(F)(F)F)cnc2c1-c1cccs1` gave GALR2 blocker 0, S1P2 agonist -5, S1P2 blocker 84* and GALR2 agonist 0.
For Cc1cc2c(=O)n(CC(=O)N3CCN(c4ccc(F)cc4)CC3)cnc2s1 the results were GALR2 blocker -12, S1P2 agonist 31*, S1P2 blocker 16 and GALR2 agonist 0.
COC(=O)c1ccc2c(c1)C(C)(C)C(/C=C/c1ccc(O)cc1)=[N+]2C was read as GALR2 blocker 25, S1P2 agonist 6, S1P2 blocker 37 and GALR2 agonist 6.8*.
CCCCCCCCC[n+]1cccc2c3ccccc3ccc21 was read as GALR2 blocker 2, S1P2 agonist -3, S1P2 blocker 48* and GALR2 agonist 0.

Bioassay records: PubChem BioAssay, The Scripps Research Institute Molecular Screening Center
